Measured values: article PMC5540273 (PLoS ONE, 2017)
Where “and” joins values, the source holds several entries; their conditions need not be identical. Identical values can stand only once. Like-named read-outs stand apart in the source and are kept apart here.

Key:
Details in all cases: concentration: 1 μM, replicates: in singlicate, n = 1
DMPK = tested on: DMPK
DRAK1 = tested on: T1, DRAK1
T1 construct: gene STK17A

DRAK2 = tested on: T2, DRAK2
T2 construct: gene STK17B

DYRK1A = tested on: DYRK1A
DYRK1B = tested on: DYRK1B
DYRK2 = tested on: DYRK2
EGFR = tested on: EGFR
EIF2AK1 = tested on: EIF2AK1
EPHA1 = tested on: EPHA1
EPHA2 = tested on: EPHA2
EPHA3 = tested on: EPHA3
EPHA4 = tested on: EPHA4
EPHA5 = tested on: EPHA5
EPHA6 = tested on: EPHA6
EPHA7 = tested on: EPHA7
EPHA8 = tested on: EPHA8
EPHB1 = tested on: EPHB1
EPHB2 = tested on: EPHB2
EPHB3 = tested on: EPHB3
EPHB4 = tested on: EPHB4
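Note: KINOMEscan kinase panel screen.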

COC(=O)Nc1nc2cc(Oc3ccc(NC(=O)Nc4cc(F)ccc4F)cc3)ccc2[nH]1.Cl [GW701424]
%Inh (DMPK): 0%
%Inh (DRAK1): 2%
%Inh (DRAK2): 0%
%Inh (DYRK1A): 5%
%Inh (DYRK1B): 6%
%Inh (DYRK2): 0%
%Inh (EGFR): 35%
%Inh (EIF2AK1): 0%
%Inh (EPHA1): 11%
%Inh (EPHA2): 63%
%Inh (EPHA3): 8%
%Inh (EPHA4): 37%
%Inh (EPHA5): 1%
%Inh (EPHA6): 75%
%Inh (EPHA7): 16%
%Inh (EPHA8): 75%
%Inh (EPHB1): 37%
%Inh (EPHB2): 68%
%Inh (EPHB3): 1%
%Inh (EPHB4): 53%

Cc1ccc(C(=O)NCC(N)=O)cc1-n1c(C)cc(OCc2ccc(F)cc2F)c(Br)c1=O
%Inh (DMPK): 0%
%Inh (DRAK1): 0%
%Inh (DRAK2): 5%
%Inh (DYRK1A): 0%
%Inh (DYRK1B): 0%
%Inh (DYRK2): 0%
%Inh (EGFR): 11%
%Inh (EIF2AK1): 0%
%Inh (EPHA1): 25%
%Inh (EPHA2): 40%
%Inh (EPHA3): 0%
%Inh (EPHA4): 12%
%Inh (EPHA5): 0%
%Inh (EPHA6): 27%
%Inh (EPHA7): 18%
%Inh (EPHA8): 15%
%Inh (EPHB1): 20%
%Inh (EPHB2): 19%
%Inh (EPHB3): 25%
%Inh (EPHB4): 27%

NCC(NC(=O)c1cc(-c2cn[nH]c2)c(-c2ccnc3[nH]ccc23)s1)c1ccccc1.O=C(O)C(F)(F)F.O=C(O)C(F)(F)F (stereo not drawn) [GSK1325775]
%Inh (DMPK): 95.8%
%Inh (DRAK1): 90.6%
%Inh (DRAK2): 0%
%Inh (DYRK1A): 44%
%Inh (DYRK1B): 35%
%Inh (DYRK2): 79%
%Inh (EGFR): 4%
%Inh (EIF2AK1): 0%
%Inh (EPHA1): 13%
%Inh (EPHA2): 0%
%Inh (EPHA3): 31%
%Inh (EPHA4): 0%
%Inh (EPHA5): 0%
%Inh (EPHA6): 0%
%Inh (EPHA7): 0%
%Inh (EPHA8): 7%
%Inh (EPHB1): 13%
%Inh (EPHB2): 0%
%Inh (EPHB3): 1%
%Inh (EPHB4): 0%

O=c1cc(N2CCOCC2)nc2n(Cc3cccc(F)c3)ccn12 [GSK2297430]
%Inh (DMPK): 12%
%Inh (DRAK1): 5%
%Inh (DRAK2): 0%
%Inh (DYRK1A): 26%
%Inh (DYRK1B): 0%
%Inh (DYRK2): 5%
%Inh (EGFR): 32%
%Inh (EIF2AK1): 0%
%Inh (EPHA1): 14%
%Inh (EPHA2): 9%
%Inh (EPHA3): 0%
%Inh (EPHA4): 10%
%Inh (EPHA5): 0%
%Inh (EPHA6): 10%
%Inh (EPHA7): 4%
%Inh (EPHA8): 13%
%Inh (EPHB1): 0%
%Inh (EPHB2): 0%
%Inh (EPHB3): 14%
%Inh (EPHB4): 17%

O=C1NC(=O)C(N2CCc3ccccc32)=C1c1cccc(Cl)c1 [SB-408010]
%Inh (DMPK): 7%
%Inh (DRAK1): 0%
%Inh (DRAK2): 0%
%Inh (DYRK1A): 0%
%Inh (DYRK1B): 0%
%Inh (DYRK2): 7%
%Inh (EGFR): 0%
%Inh (EIF2AK1): 5%
%Inh (EPHA1): 3%
%Inh (EPHA2): 15%
%Inh (EPHA3): 0%
%Inh (EPHA4): 19%
%Inh (EPHA5): 17%
%Inh (EPHA6): 18%
%Inh (EPHA7): 0%
%Inh (EPHA8): 0%
%Inh (EPHB1): 0%
%Inh (EPHB2): 3%
%Inh (EPHB3): 23%
%Inh (EPHB4): 22%

Nc1nc(-c2ccc3c(N)n[nH]c3c2)cc(N2CCCC2)n1 [GSK2227430]
%Inh (DMPK): 0%
%Inh (DRAK1): 73%
%Inh (DRAK2): 0%
%Inh (DYRK1A): 9%
%Inh (DYRK1B): 4%
%Inh (DYRK2): 37%
%Inh (EGFR): 2%
%Inh (EIF2AK1): 0%
%Inh (EPHA1): 0%
%Inh (EPHA2): 12%
%Inh (EPHA3): 3%
%Inh (EPHA4): 5%
%Inh (EPHA5): 0%
%Inh (EPHA6): 6%
%Inh (EPHA7): 0%
%Inh (EPHA8): 6%
%Inh (EPHB1): 0%
%Inh (EPHB2): 0%
%Inh (EPHB3): 13%
%Inh (EPHB4): 10%

NCCNS(=O)(=O)c1ccc(-c2ccnc3[nH]ccc23)cc1 [GSK977617]
%Inh (DMPK; 1 µM): 98.6% and 96.7%
%Inh (DRAK1; 1 µM): 98.5% and 96.6%
%Inh (DRAK2; 1 µM): 77% and 60%
%Inh (DYRK1A; 1 µM): 89% and 84%
%Inh (DYRK1B; 1 µM): 85% and 61%
%Inh (DYRK2; 1 µM): 86% and 72%
%Inh (EGFR; 1 µM): 22% and 15%
%Inh (EIF2AK1; 1 µM): 11% and 0%
%Inh (EPHA1; 1 µM): 54% and 38%
%Inh (EPHA2): 0%
%Inh (EPHA3; 1 µM): 52% and 31%
%Inh (EPHA4; 1 µM): 6% and 0%
%Inh (EPHA5): 0%
%Inh (EPHA6; 1 µM): 5% and 0%
%Inh (EPHA7; 1 µM): 16% and 15%
%Inh (EPHA8; 1 µM): 13% and 16%
%Inh (EPHB1; 1 µM): 23% and 15%
%Inh (EPHB2): 0%
%Inh (EPHB3; 1 µM): 11% and 0%
%Inh (EPHB4; 1 µM): 11% and 1%

CC(C)(C)n1cnc2c(N)ncnc21 [SKF-97359]
%Inh (DMPK): 9%
%Inh (DRAK1): 0%
%Inh (DRAK2): 6%
%Inh (DYRK1A): 0%
%Inh (DYRK1B): 61%
%Inh (DYRK2): 0%
%Inh (EGFR): 39%
%Inh (EIF2AK1): 0%
%Inh (EPHA1): 0%
%Inh (EPHA2): 0%
%Inh (EPHA3): 0%
%Inh (EPHA4): 0%
%Inh (EPHA5): 0%
%Inh (EPHA6): 0%
%Inh (EPHA7): 0%
%Inh (EPHA8): 7%
%Inh (EPHB1): 0%
%Inh (EPHB2): 0%
%Inh (EPHB3): 0%
%Inh (EPHB4): 0%

COc1ccc(Nc2nccc(N3CCC(NC(=O)Nc4cccc(C(C)=O)c4)C3)n2)cc1 (stereo not drawn) [GSK1379731]
%Inh (DMPK): 0%
%Inh (DRAK1): 0%
%Inh (DRAK2): 0%
%Inh (DYRK1A): 23%
%Inh (DYRK1B): 0%
%Inh (DYRK2): 0%
%Inh (EGFR): 15%
%Inh (EIF2AK1): 0%
%Inh (EPHA1): 2%
%Inh (EPHA2): 4%
%Inh (EPHA3): 0%
%Inh (EPHA4): 6%
%Inh (EPHA5): 0%
%Inh (EPHA6): 0%
%Inh (EPHA7): 0%
%Inh (EPHA8): 9%
%Inh (EPHB1): 0%
%Inh (EPHB2): 0%
%Inh (EPHB3): 9%
%Inh (EPHB4): 5%

C[C@@H](Oc1cc(-n2cnc3ccc(NC(=O)NC(C)(C)C)cc32)sc1C(N)=O)c1ccccc1Cl [GSK346294]
%Inh (DMPK): 0%
%Inh (DRAK1): 0%
%Inh (DRAK2): 0%
%Inh (DYRK1A): 0%
%Inh (DYRK1B): 0%
%Inh (DYRK2): 15%
%Inh (EGFR): 32%
%Inh (EIF2AK1): 0%
%Inh (EPHA1): 4%
%Inh (EPHA2): 0%
%Inh (EPHA3): 26%
%Inh (EPHA4): 3%
%Inh (EPHA5): 0%
%Inh (EPHA6): 5%
%Inh (EPHA7): 17%
%Inh (EPHA8): 27%
%Inh (EPHB1): 14%
%Inh (EPHB2): 15%
%Inh (EPHB3): 18%
%Inh (EPHB4): 7%

O=C1Cc2cc(Nc3nc(NCc4cccc(S(=O)(=O)C(F)(F)F)c4)ncc3C(F)(F)F)ccc2N1
%Inh (DMPK): 5%
%Inh (DRAK1): 6%
%Inh (DRAK2): 0%
%Inh (DYRK1A): 13%
%Inh (DYRK1B): 26%
%Inh (DYRK2): 0%
%Inh (EGFR): 0%
%Inh (EIF2AK1): 0%
%Inh (EPHA1): 19%
%Inh (EPHA2): 3%
%Inh (EPHA3): 0%
%Inh (EPHA4): 0%
%Inh (EPHA5): 10%
%Inh (EPHA6): 0%
%Inh (EPHA7): 0%
%Inh (EPHA8): 0%
%Inh (EPHB1): 0%
%Inh (EPHB2): 0%
%Inh (EPHB3): 1%
%Inh (EPHB4): 8%

CC(=O)Nc1ccc(COc2ccc(Nc3ccnc4cc(-c5ccccn5)ccc34)cc2)cc1.Cl [GW440148]
%Inh (DMPK): 0%
%Inh (DRAK1): 1%
%Inh (DRAK2): 21%
%Inh (DYRK1A): 4%
%Inh (DYRK1B): 33%
%Inh (DYRK2): 11%
%Inh (EGFR): 23%
%Inh (EIF2AK1): 0%
%Inh (EPHA1): 11%
%Inh (EPHA2): 0%
%Inh (EPHA3): 17%
%Inh (EPHA4): 3%
%Inh (EPHA5): 0%
%Inh (EPHA6): 8%
%Inh (EPHA7): 0%
%Inh (EPHA8): 17%
%Inh (EPHB1): 0%
%Inh (EPHB2): 0%
%Inh (EPHB3): 8%
%Inh (EPHB4): 10%

CC(C)(CN)c1nc(-c2ccc(Cl)c(O)c2)c(-c2ccncc2)[nH]1.O=C(O)C(F)(F)F [SB-477794]
%Inh (DMPK; 1 µM): 0% and 98.6%
%Inh (DRAK1; 1 µM): 0% and 5%
%Inh (DRAK2): 0%
%Inh (DYRK1A): 0%
%Inh (DYRK1B; 1 µM): 0% and 5%
%Inh (DYRK2; 1 µM): 0% and 5%
%Inh (EGFR; 1 µM): 70% and 47%
%Inh (EIF2AK1): 0%
%Inh (EPHA1; 1 µM): 97.1% and 95.8%
%Inh (EPHA2; 1 µM): 26% and 33%
%Inh (EPHA3; 1 µM): 50% and 61%
%Inh (EPHA4; 1 µM): 42% and 23%
%Inh (EPHA5; 1 µM): 0% and 2%
%Inh (EPHA6; 1 µM): 74% and 63%
%Inh (EPHA7; 1 µM): 35% and 20%
%Inh (EPHA8; 1 µM): 87% and 85%
%Inh (EPHB1; 1 µM): 45% and 20%
%Inh (EPHB2; 1 µM): 37% and 30%
%Inh (EPHB3; 1 µM): 35% and 14%
%Inh (EPHB4; 1 µM): 24% and 38%

Cc1nnc(-c2ccc3ncc(-c4ccc(S(C)=O)cc4)n3c2)o1 (stereo not drawn)
%Inh (DMPK): 1%
%Inh (DRAK1): 0%
%Inh (DRAK2): 7%
%Inh (DYRK1A): 16%
%Inh (DYRK1B): 66%
%Inh (DYRK2): 6%
%Inh (EGFR): 9%
%Inh (EIF2AK1): 6%
%Inh (EPHA1): 0%
%Inh (EPHA2): 0%
%Inh (EPHA3): 2%
%Inh (EPHA4): 8%
%Inh (EPHA5): 11%
%Inh (EPHA6): 22%
%Inh (EPHA7): 1%
%Inh (EPHA8): 1%
%Inh (EPHB1): 0%
%Inh (EPHB2): 18%
%Inh (EPHB3): 12%
%Inh (EPHB4): 0%

Cn1cc(-c2ccc3c(c2)CCN3C(=O)Cc2ccccc2Cl)c2c(N)ncnc21 [GSK2608885]
%Inh (DMPK): 0%
%Inh (DRAK1): 0%
%Inh (DRAK2): 0%
%Inh (DYRK1A): 7%
%Inh (DYRK1B): 12%
%Inh (DYRK2): 29%
%Inh (EGFR): 100%
%Inh (EIF2AK1): 6%
%Inh (EPHA1): 88%
%Inh (EPHA2): 77%
%Inh (EPHA3): 34%
%Inh (EPHA4): 62%
%Inh (EPHA5): 0%
%Inh (EPHA6): 58%
%Inh (EPHA7): 92%
%Inh (EPHA8): 93.5%
%Inh (EPHB1): 43%
%Inh (EPHB2): 64%
%Inh (EPHB3): 0%
%Inh (EPHB4): 15%
